Values without a mark were called inactive. The rule behind the calls is not given here.
Molecular target: Pantothenate synthetase (Mycobacterium tuberculosis (strain ATCC 25618 / H37Rv)) (UniProt P9WIL5)
Assay: Recombinant Mtb pantothenate synthetase (PanC) inhibitors, coupled enzyme, confirmatory (AID 375);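 note: 0% = full reaction with vehicle and 100% = no enzyme background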
Conditions: coupled enzyme assay; at 10 µM, stronger effect = higher value

Pantothenate synthetase (Mycobacterium tuberculosis (strain ATCC 25618 / H37Rv)), sequence (P9WIL5 whole entry, looked up): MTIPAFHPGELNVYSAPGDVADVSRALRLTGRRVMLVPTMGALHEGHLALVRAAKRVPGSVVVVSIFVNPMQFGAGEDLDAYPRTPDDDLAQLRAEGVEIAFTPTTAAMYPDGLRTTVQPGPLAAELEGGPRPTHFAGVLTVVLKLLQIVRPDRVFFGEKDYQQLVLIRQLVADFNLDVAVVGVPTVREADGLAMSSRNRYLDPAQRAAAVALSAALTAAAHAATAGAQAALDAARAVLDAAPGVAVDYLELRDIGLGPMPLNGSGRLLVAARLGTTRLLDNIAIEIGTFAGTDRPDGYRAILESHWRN

Compound | inhibition [%]
CCCOc1cccc(NC(=O)c2c(-c3ccccc3)noc2C)c1 | 0
CN(Cc1ccccc1)C(=O)c1ccccc1NC(=O)c1ccco1 | 0
CC1CCN(Cc2ccc(-c3nn[nH]n3)cc2)CC1 | 0
CCN(CC)c1ccc(NC(=O)c2cncc(Br)c2)cc1 | 0
O=C(Nc1nncs1)c1ccccc1NS(=O)(=O)c1cccs1 | 0
C=C(C)Cn1c(N2CCN(CC)CC2)nc2c1c(=O)[nH]c(=O)n2C | 0
CCOc1cccc(OCCCCn2ccnc2)c1 | 0
O=C(NCCSCc1ccco1)Nc1cccc(Cl)c1 | 3
CN1[C@@H](CC(=O)c2ccccc2)CCC[C@H]1C[C@H](O)c1ccccc1 | 8
CC(C)C(=O)Nc1cccc(NC(=O)c2cccnc2)c1 | 1
CCCCn1cnc2c(cnn2-c2ccc(Cl)cc2)c1=O | 6
O=C(CS(=O)(=O)Cc1ccccc1)Nc1nc2ccccc2s1 | 0
COc1ccccc1-n1c(C)nnc1SCC(N)=O | 0
CC1=C(C(=O)Nc2ccc(F)cc2)C(c2cccc(C)c2)n2nc(CCCO)nc2N1 (centres undefined) | 6
CCOc1ccc(OCc2cccc(C(=O)N3CCOCC3)c2)cc1 | 2
CCOC(=O)C1=C(N)OC2=C(C(=O)CC(C)(C)C2)C1c1ccco1 (centres undefined) | 5
CC1=CC2=C(OC1N(C)C)c1cccc3cccc(c13)C2=O (centres undefined) | 5
Cc1ccc(C)c(N2CCN(Cc3nnnn3C3CCCCC3)CC2)c1 | 1
CCCCOC(=O)Cn1c(=N)n(CCN2CCOCC2)c2ccccc21 | 0
CC(C)(C)OC(=O)N1CCC(C(=O)N2CCCCCC2)CC1 | 5
CCOC(=O)N1CCC(NC(=O)C2CCN(S(=O)(=O)c3cccc4cccnc34)CC2)CC1 | 0
CC1(C)Cc2cccc(OCC(O)CN3CCN(c4ccccn4)CC3)c2O1 (centres undefined) | 0
CCCOc1ccc(NC2=CC(=O)CC(C)(C)C2)cc1 | 0
c1cc2c(cc1Nc1nc(-c3ccc4c(c3)OCO4)cs1)OCCO2 | 4

Reference: PubChem BioAssay
